The campaign covered roughly 13,000 compounds. About 3,200 (25%) showed an effect of 50% or more. This is one part of the list.
System: P. falciparum stage V gametocytes
Set-up: BacTiter-Glo ATP luminescence viability of purified stage V gametocytes in 384-well plates, per cent inhibition versus DMSO
Details: 48 h, 5 µM; inhibitor

| SMILES | % Inhibition |
| --- | --- |
| Cc1cc(N)c2cc(NC(=O)c3cc(C(F)(F)F)cc(C(F)(F)F)c3)ccc2n1 [TCMDC-139377] | 129.8% |
| COc1ccccc1CCN1CCC(CN(C)Cc2ccc(O)c(Cl)c2)CC1 [TCMDC-124611] | 14.29% |
| COc1cc2c(cc1C(F)(F)F)N(C(=O)Nc1cc(F)c(F)c(-c3cccnc3)c1)CC2 [TCMDC-139061] | 5.239% |
| Cc1[nH]c(C)c(-c2ccc(Oc3cc(Cl)cc(Cl)c3)cc2)c(=O)c1Br [TCMDC-137392] | 48.81% |
| Fc1cccc(COc2ccc(Nc3ncnc4sc(C#CC5CCCCN5)cc34)cc2Cl)c1 (stereo not shown) [TCMDC-138878] | 40.6% |
| COc1cc2nccc(Nc3cc(C)cc(O)c3)c2cc1OC.Cl [TCMDC-138196] | -1.594% |
| COc1cc(-c2nc(-c3ccccc3)c(-c3ccc([N+](=O)[O-])cc3)[nH]2)cc(OC)c1O [TCMDC-125529] | -60.07% |
| CCC(C)(C)c1ccc(OCC(O)CN2CCCCC2)c(C(C)(C)CC)c1 (stereo not shown) [TCMDC-123833] | 2.758% |
| O=C(Nc1cccc(-c2nn3ccccc3c2-c2ccnc(Nc3cccc(C(F)(F)F)c3)n2)c1)c1c(F)cccc1F [TCMDC-135527] | -78.64% |
| Cc1cc(CNCCCCCNCc2cccc([N+](=O)[O-])c2)ccc1O [TCMDC-140410] | 42.39% |
| Oc1ccc(CCNc2nc(NCCCOc3cc(CN4CCCCC4)ccc3F)nc(N3CCNCC3)n2)cc1 [TCMDC-134044] | 66.8% |
| CC(C)c1ccc(NC(=O)NC2CCN(CCCCCNC(=O)/C=C/c3ccc(Cl)c(Cl)c3)CC2)cc1 [TCMDC-139389] | -3.81% |
| CC(=O)Nc1ccc(C(=O)Nc2cccc(-c3cccc(-c4nc5c(C)cccc5[nH]4)c3)c2)cn1 [TCMDC-136830] | -4.811% |
| CCN(CC)CCCN(C(=O)c1cc2c(C)nn(-c3ccccc3)c2s1)c1nc(-c2ccc(OC)cc2)cs1 [TCMDC-125429] | 17.92% |
| CC(=O)Nc1nc(C(=O)Nc2ccc(-c3ccc(-c4nc5c(C)cccc5[nH]4)cc3)cc2)cs1 [TCMDC-137125] | -51.44% |
| N#CCCN1CCN(Cc2ccc(-c3ccc(-c4nc5ccc(F)cc5[nH]4)s3)cc2)CC1 [TCMDC-133861] | -54.51% |
| Cc1cc(C(F)(F)F)nn1-c1ccc(NC(=O)c2ccco2)cc1 [TCMDC-124896] | 9.865% |
| COc1ccc2nccc([C@@H](O)CN3CCC(NCCOc4ccc(F)cc4F)CC3)c2c1 [TCMDC-140645] | 94.72% |
| Nc1nc(N)c(-c2ccccc2)c(=O)[nH]1 [TCMDC-137349] | 4.514% |
| O=C(/C=C/c1cc(F)cc(C(F)(F)F)c1)N1CCC(CN2CCC(c3c[nH]c4ccccc34)CC2)CC1 [TCMDC-140385] | -12.95% |
| COc1ccc(Cl)cc1N1CCN(CCCNC(=O)c2ccc(-c3nc4ccc(C(F)(F)F)cc4[nH]3)c(C)c2)CC1 [TCMDC-140121] | -20.72% |
| CN1CCN(CCCN(Cc2csc(-c3ccc(CNCc4ccccc4)cc3)n2)S(=O)(=O)c2ccccc2)CC1 [TCMDC-141600] | 63.87% |
| c1ccc(C2CCC(N3CCC(N4CCN(c5ccccc5)CC4)CC3)CC2)cc1 (stereo not shown) [TCMDC-124572] | 20.28% |
| COc1ccc(-c2cnc3ccc(NC4CCC(O)CC4)nn23)cn1 (stereo not shown) [TCMDC-136694] | 36.86% |

| SMILES | % Inhibition |
| --- | --- |
| O=C(CN1CCN(C(=O)c2ccco2)CC1)Nc1ccccc1Br [TCMDC-124849] | 32.72% |
| CCC(C)NS(=O)(=O)c1ccc2nc(Nc3ccc(C)cc3)n(C3CCCCC3)c2c1 (stereo not shown) [TCMDC-136232] | -89.75% |
| CC[C@@H]([C@@H](Cc1cc2ccccc2s1)C(=O)N[C@@H](CCCCNC(=O)OCc1ccccc1)C(=O)Nc1ccccn1)N(O)C=O [TCMDC-138086] | 8.625% |
| COc1cccc(CC(=O)NC2CCN(c3ccnc4cc(Cl)ccc34)C2)c1 (stereo not shown) [TCMDC-133664] | 6.238% |
| COc1ccc(C2CCN(CCN3CCC(NC(=O)c4ccc(-c5cccc(C(F)(F)F)c5C(F)(F)F)cc4)CC3)CC2)c(OC)c1 [TCMDC-135427] | -31.75% |
| Cc1cc(N(C)C)nc(Nc2ccc(NC(=O)c3c(F)cccc3F)cc2)n1 [TCMDC-124977] | 1.948% |
| Cc1cc(C)cc(OCC(O)CN(Cc2cc(Cl)cc(Cl)c2)C(=O)Nc2ccccc2Cl)c1 (stereo not drawn) [TCMDC-141476] | 13.96% |
| Cc1cccc2[nH]c(-c3ccc(-c4ccc(CN5CCN(CC6CCCN(C)C6)CC5)cc4)cc3)nc12 (stereo not shown) [TCMDC-133898] | 93.25% |
| CCOc1cc2ncnc(Nc3ccc(OCc4ccccc4Br)c(OC)c3)c2cc1OCC [TCMDC-131938] | -6.786% |
| O=C(N[C@@H](Cc1ccccc1)[C@H](O)CNC1CCCc2ccccc21)c1cc(C2CCCC2)cc(N2CCCC2=O)c1 (stereo partly shown) [TCMDC-134656] | -0.2102% |
| COc1ccc(CN(C)CC(O)COc2ccc(NC(=O)c3cccc4c(=O)c5cccc(OC)c5[nH]c34)cc2)cc1OC (stereo not shown) [TCMDC-131851] | 12.51% |
| Nc1nc(-c2ccc3c(Nc4ccc(F)c(Cl)c4)ccnc3c2)cs1 [TCMDC-138353] | 24.85% |
| CCOC(=O)c1c(C)n(-c2ccccc2)c2ccc(OC(=O)c3ccc(S(=O)(=O)N(CC)CC)cc3)cc12 [TCMDC-125723] | 7.356% |
| COc1ccc(CN(C)CCCc2ccc(NC(=O)c3cccc4c(=O)c5ccccc5[nH]c34)cc2)cc1OC [TCMDC-131963] | 13.74% |
| CC(=O)Nc1nc(C(=O)Nc2cccc(-c3ccc(-c4nc5c(C)cccc5[nH]4)cc3)c2)cs1 [TCMDC-137123] | 80.9% |
| O=c1cc(-c2ccc3ccccc3c2)[nH]c2ccccc12 [TCMDC-138937] | 4.967% |
| Clc1ccc2c(NN=Cc3cccnc3)ccnc2c1 [TCMDC-123968] | -19.33% |
| CN(Cc1ccccc1)C(=O)c1nn(CCCN2CCC(N3CCCC3)CC2)cc1-c1ccc(Cl)c(Cl)c1 [TCMDC-141730] | 45.58% |
| CCCCCCCN1CC[C@@H](C[C@H](N)Cc2ccnc3ccc(OC)cc23)[C@@H](CC)C1 [TCMDC-139827] | 11.08% |
| CC(C)[C@@H](NC(=O)NC1CCC(CCN2C3CCC2CC(OC(=O)C(CO)c2ccccc2)C3)CC1)C(O)(c1ccccc1)c1ccccc1 (stereo partly shown) [TCMDC-136458] | 45.88% |
| COc1cccc(Cn2ccc3c4c(N)nc(N)nc4ccc32)c1 [TCMDC-137811] | 100% |
| COc1ccc(NC(=O)Nc2ccc(C)c(-c3ccc(C(=O)Nc4ccncc4)cc3)c2)cc1 [TCMDC-133705] | 11.61% |
| CC(=O)Nc1ccc(C(=O)Nc2cccc(-c3ccc(-c4nc5c(C)cccc5[nH]4)cc3)c2)cn1 [TCMDC-136823] | 57.24% |
| CN(C)CC(O)C(c1ccccc1)c1ccc(Cl)cc1 (stereo not shown) [TCMDC-131413] | 8.677% |

| SMILES | % Inhibition |
| --- | --- |
| COc1cc2c(cc1OC)CN(CCc1ccc(NC(=O)c3cc4cc(Cl)ccc4[nH]3)cc1)CC2 [TCMDC-138249] | -9.297% |
| O=C(NCCCCN1CCC(c2ccc3c(c2OC(=O)c2ccc(NC(=O)c4ccc(Cl)cc4)cc2)CCCC3)CC1)c1ccc(NC(=O)c2ccc(Cl)cc2)cc1 [TCMDC-138644] | 102.3% |
| O=C(NCCN1CCCC1)c1ccc(-c2cccc(-c3nc4ccc(F)cc4[nH]3)c2)cc1 [TCMDC-132321] | -17.02% |
| COc1ccc(C2CCN(CCCNC(=O)c3ccc(NC(=O)c4ccc(Cl)cc4)cc3)CC2)c(OC)c1 [TCMDC-138288] | 4.031% |
| Cn1cnc(CCNC(=O)c2ccc(-c3ccc(-c4nc5cc(F)ccc5[nH]4)cc3)cc2)c1 [TCMDC-132491] | 5.885% |
| CC[C@H](C)CNC(=O)c1ccnc(-c2ccc(CN3CCC(N4CCCC4)CC3)cc2)c1 [TCMDC-134250] | 36.18% |
| CC(C)(C)c1ccc(CNC(=O)c2ccc(-c3nc4ccc(C(C)(C)C)cc4[nH]3)cc2)cc1 [TCMDC-140455] | 76.42% |
| Cc1cc(NN=Cc2ccc(Cl)cc2)c2ccccc2n1 [TCMDC-123979] | 12.17% |
| CC1(C)N=C(N)N=C(N)N1OCCCOc1cccc2ccccc12 [TCMDC-131626] | 30.73% |
| CCCc1cc(NCC)nc(Nc2ccc(F)cc2)n1 [TCMDC-134011] | 18.21% |
| CCCCCN1CCCCC(NS(=O)(=O)c2ccc(C(=O)Nc3cccc(C(F)(F)F)c3)cc2)C1 (stereo not shown) [TCMDC-132778] | -0.2647% |
| c1cc2[nH]c(CCc3nc4cc(C5=NC6CCCCC6N5)ccc4[nH]3)nc2cc1C1=NC2CCCCC2N1 (stereo not shown) [TCMDC-137238] | -12.99% |
| O=C(NC(CCCN1CCC2(CC1)OCc1ccccc12)c1ccc(Cl)c(Cl)c1)c1cc(C(F)(F)F)cc(C(F)(F)F)c1 (stereo not drawn) [TCMDC-141897] | 69.2% |
| COc1cc2nc(NCCn3ccnc3C)nc(NCCc3ccccc3)c2cc1OC [TCMDC-135471] | 66.44% |
| Cc1cccc(N2C(N)=NC(N)=NC2(C)C)c1C [TCMDC-137926] | 11.29% |
| COc1ccc(CNCc2ccsc2)cc1-c1ccc(S(=O)(=O)NCCN2CCCC2)c(C)c1 [TCMDC-132225] | 105.9% |
| COc1cc(NC(=O)c2cc([N+](=O)[O-])ccc2NC(=O)CNC2CCCCC2C)cc(OC)c1 (stereo not shown) [TCMDC-125301] | -14.04% |
| CCOc1cc(C(=O)N[C@@H](Cc2ccccc2)[C@H](O)CNCc2cc(OC)cc(OC)c2)cc(N2CCCS2(=O)=O)c1 [TCMDC-134573] | 6.074% |
| O=C(O)C(F)(F)F.O=C1CCCN1CCCNCc1cccc(-c2ccc(-c3nc4ccccc4[nH]3)s2)c1 [TCMDC-132749] | 78.47% |
| CC(C)C[C@@H](/C=N/N1CC(=O)NC1=O)NC(=O)[C@H](CC(C)C)NC(=O)c1ccc(OCCN2CCOCC2)cc1 [TCMDC-136200] | 6.414% |
| O=C(/C=C/c1ccc(Cl)c(Cl)c1)N1CCC(CN2CCC(c3cn(CC(=O)N4CCCCC4)c4ccccc34)CC2)CC1 [TCMDC-134193] | 103% |
| CCC(N)(C#Cc1ccc(-c2c(C)[nH]c(C)c(Br)c2=O)cc1)CC [TCMDC-134693] | 83.96% |
